Source: PubChem BioAssay (National Center for Advancing Translational Sciences (NCATS))
KB-3-1 tox – kills parental KB-3-1 adenocarcinoma cells | 1.4% of 400,000 active | AID 1347075 | KB-3-1 viability, CellTiter-Glo ATP luminescence, 72 h | Potency, µM (series often up to 46.1 µM), most hits filed as cytotoxic; note: % is set by controls: 0 for no effect and ±100 for the full control effect; nearly all actives have a fitted effect of over 60% in size
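Parental KB-3-1 viability, qHTS format: 72 h compound exposure, 37 °C; CellTiter-Glo; media-only wells and DMSO plates as controls; concentration-effect fits on corrected data.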
MCF10A rereplic – inducers of DNA re-replication in MCF 10A breast cells; MCF 10A DNA re-replication, Hoechst nuclear intensity, 48 h; Potency, µM (series often up to 46.1 µM), for inactives: at the top dose activity, positive = re-replication, hits mostly activators; 2.9% of 350,000 active; AID 624296; note: % of control where 0% means no effect; nearly all actives have a fitted effect of over 50% in size
PINK1 modulator – changes PINK1 expression; PINK1 immunofluorescence, high-content cytometry, 24 h; Potency, µM (doses to about 76.6 µM), for the others: top-dose activation (PINK1 increase), usual class: activators; 0.2% of 410,000 active; active = well fitted activation curve with a large enough effect; inconclusive = small, poorly fitted or top-dose-only effect; cell line not stated here; note: % of control where 0% means no effect; nearly all actives have a fitted effect of over 65% in size
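Stable cell line, 250 cells/well, 12 h attachment; compounds pinned at 5 concentrations, 24 h; CCCP control. Fixed with nuclear dye, primary antibodies 12 h at 10 degrees C, secondary plus cell stain; laser-scanning cytometer read.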
KB-V1 MDR tox – kills drug-selected multidrug resistant KB-V1 cells. KB-V1 MDR cells viability, CellTiter-Glo, 72 h. Potency, µM (highest dose often 46.1 µM), most hits filed as cytotoxic. 3.4% of 400,000 active; note: % is set by controls: 0 for no effect and ±100 for the full control effect; nearly all actives have a fitted effect of over 60% in size
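Drug-selected KB-V1 cells, grown in DMEM lacking phenol red with 10% FBS, receive compound titrations; after three days at 37 degrees C, surviving cell ATP is quantified by CellTiter-Glo luminescence and responses normalized and curve-fitted.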
SW480 rerep – induces DNA re-replication in SW480 colon adenocarcinoma cells; Potency, µM (doses to about 46.1 µM), for the others: at the highest dose re-replication activation, actives largely listed as activators; SW480 DNA re-replication, Hoechst DNA content imaging, 48 h; 1.8% of 340,000 active; note: % of control where 0% means no effect; nearly all actives have a fitted effect of over 55% in size
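Quantitative HTS format with DMSO vehicle controls; 48 hr drug incubation at 37 C, then 40 min Hoechst staining and scanning imager measurement at 405 nm excitation.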
Active calls of the source: *; i = inactive; ? = inconclusive; / = not tested or not shown; ! = a repeat was not active; [ ] = another dose, or the depositor's remark. Hits are enriched below; roughly 6.7% of the tested compounds scored in any of these assays. Unless noted, calls come from the whole dose curve; as a rule, active = well fitted curve in the direction sought with a large enough effect; inconclusive = small, poorly fitted or top-dose-only effect, or another doubt; inactive = no such curve, though single readings can be large; an effect the other way counts as inactive or inconclusive. Potency is the fitted concentration of half-maximal effect.

SMILES	KB-3-1 tox	MCF10A rereplic	PINK1 modulator	KB-V1 MDR tox	SW480 rerep
CCOC(=O)c1c(C)n(C)c2ccc(OCC(O)Cn3c(C)nc4ccccc43)cc12 (stereo not drawn)	i	?	1%[38.3 µM]	13µM*	15%
CC(C)c1ccc(CN2CCN(C(=O)CSc3nnnn3C3CC3)CC2)cc1	?	2%	1%	i	2%
COc1cccc(-n2c(C)cc(/C=C3\C(=N)N4N=C(CC(=O)N5CCOCC5)SC4=NC3=O)c2C)c1	i	4%	0%	i	18%
Cc1cc(C)n(-c2nc3ccccc3nc2N2CCN(C(=O)c3ccc(Cl)cc3)CC2)n1	i	1.8µM*	-6%[38.3 µM]	i	21µM*
Cc1ccc(C(=O)Nc2nc3c(s2)CCCC3)o1	?	3%	0%	12µM*	-5%
CC(=O)c1ccc(NC(=O)CSc2cn(CC(=O)N(C(C)C)C(C)C)c3ccccc23)cc1	/	/	0%	/	/
COc1ccc(-c2nc3cnc(N4CCN(C)CC4)nc3n(CCC#N)c2=O)cc1	/	/	0%	/	/
O=C(Cc1n[nH]c(=O)c2ccccc12)N/N=C/c1cc2c(cc1Cl)OCO2	i	18µM*	-1%	i	?
CC(C)(C)c1ccc(OCCCNCc2ccccc2)cc1	?	23µM*	-1%	i	23µM*
N=c1n(CCN2CCCC2)c2ccccc2n1CC(O)c1ccc(Cl)c(Cl)c1 (stereo not drawn)	i	23µM*	-2%	i	?
Cc1ccc(S(=O)(=O)N2CCN(C(=O)C3COc4ccccc4O3)CC2)cc1C (stereo not drawn)	i	12%	-4%[38.3 µM]	9.2µM*	1%
COc1ccc(C(=O)Nc2ccccc2N2CCOCC2)cc1Br	i	-13%	3%	i	-2%[9.22 µM]
COc1ccc(N2CCN(C(=O)c3ccc(F)cc3)CC2)c([N+](=O)[O-])c1	i	-27%	-2%	?	-99%
C[C@H](CO)N1C[C@H](C)[C@@H](CN(C)C)Oc2c(NS(=O)(=O)c3cn(C)cn3)cccc2C1=O	i	-9%	-1%	i	0.92µM*
O=C(NC(=O)c1c(F)cccc1F)Nc1cccc(Oc2ncc(Cl)cn2)c1	?	-3%	4%	?	12%
CN1CCCC(C)(C(=O)Nc2ccc3scnc3c2)C1 (stereo not drawn)	i	/	1%	i	/
Cc1ccc([N+](=O)[O-])c(OCCn2cnc3ccccc32)c1	?	0%	4%	15µM*	3%
COc1cccc(NC(=O)CCC2CCN(C(=O)Cc3cccc(F)c3)CC2)c1	/	15%	0%	/	-3%
O=C(NCCCc1ccccc1)C1CC(=O)N(c2ccc3c(c2)OCCO3)C1 (stereo not drawn)	i	3%	8%[38.3 µM]	23µM*	0%
Cc1[nH][nH]c(=O)c1C(c1ccc(-c2ccc(F)cc2)o1)c1c(C)[nH][nH]c1=O	i	?	3%	i	-8%
O=C(CCC1CCCCC1)N1CCN(Cc2ccc3c(c2)OCO3)CC1	?	9%	-3%	23µM*	-1%
Oc1cc(Nc2ccccc2)cc2cccnc12	?	?	3%	?	18%
CCCn1c2ccccc2c2nnc(SCc3[nH]c(=O)[nH]c3C(=O)CCCCC(=O)OCC)nc21	i	?	1%	i	?
C/C(=N\NC(=O)c1c[nH]c2ccccc12)c1ccco1	i	2.3µM*	5%[38.3 µM]	i	2.9µM*
O=C(Nc1ccccc1-c1ccccc1)C1CCCC1	7.3µM*	13µM*	4%	?	?
SMILES	KB-3-1 tox	MCF10A rereplic	PINK1 modulator	KB-V1 MDR tox	SW480 rerep
O=C(C1CCN(Cc2ccc(F)cc2)CC1)N(CCO)Cc1ccccc1	i	15%	-2%	i	-31%
COc1ccc2c(c1)c1nnc(SC(C)C)nc1n2C	/	/	1%	/	/
CN(C)c1ccc(/C=C/C(=O)c2c(O)c3ccccc3oc2=O)cc1	i	4%	4%	i	?
O=C(Nc1nc(-c2ccccc2)ns1)c1ccc(Cl)cc1	i	/	3%	i	/
O=S(=O)(c1ccccc1Cl)N1CCN(c2nc(-c3cccs3)nc3ccccc23)CC1	/	/	-1%	/	/
O=C(CC(=O)NC1CCCCC1)N/N=C/c1ccc(Cl)cc1	i	-19%	2%	i	-4%
Cc1nc(N2CCOCC2)[nH]c(=O)c1CCC(C)C	i	12%	-20%[38.3 µM]	i	0%
COc1ccccc1NC(=O)Cn1nnc(C(=O)NCc2cccs2)c1N	2.1µM*!	1.2µM*	9%	5.8µM*	?
COc1ccc(/C=C/C(=O)c2ccc(OC)cc2OC)cc1	?	24µM*	-1%	?	21µM*
COc1ccc(-c2csc(N(CCc3ccc(OC)c(OC)c3)C(=O)COc3ccccc3)n2)cc1	i	6%	1%[38.3 µM]	3.7µM*	-9%
C[C@H](NC(=O)c1nc[nH]c1C(=O)NCCCCCNC(=O)OC(C)(C)C)C(=O)OC(C)(C)C	i	10%	3%	23µM*	-7%
CCn1c(/C=C/N(C)c2ccccc2)[n+](CC)c2ccc(Cl)cc21	5.2µM*	27%	/	i	3%
CCc1ccc(N2C(=O)Cc3c2nc(N)c(C#N)c3N)cc1	i	7%	-4%[38.3 µM]	?	4%
COc1ccc(CCN(C(=O)C(F)(F)F)C(C(=O)NC2CCCC2)c2cccs2)cc1OC (stereo not drawn)	i	-7%	/	9.2µM*	19%
COc1ccccc1CN(C)C(=O)CSCC(=O)Nc1ccccc1F	i	5%	2%	i	1%
Cc1ccc(S(=O)(=O)N2CCCCC2)cc1NC(=O)CSc1nnc(N)s1	i	0.58µM*	4%	i	-1%
C=CCOc1ccc(C2NC(=S)NC(C)=C2C(=O)c2ccccc2)cc1OC (stereo not drawn)	i	3%	4%	i	12%
Cc1ccc(/C=N/NC(=O)c2nnn(-c3nonc3N)c2CSc2ccccc2)s1	i	21µM*	7%	i	13µM*
CN(CC(=O)O)c1ccc(/C=C2\C=Cc3ccccc32)cc1	i	/	/	i	/
COc1ccc2c(c1)CCc1c(C(=O)N3CCOCC3)noc1-2	i	7%	-4%[38.3 µM]	16µM*	-2%
Cc1cc(O)c2c(C)c(CC(=O)N3CCCCC3)c(=O)oc2c1	i	/	2%	?	/
Cc1ccn2c(=O)c(NC(=O)c3cccc([N+](=O)[O-])c3C)c(C)nc2c1	?	/	6%	i	/
N#Cc1c(N)n(C2CCCCC2)c2nc3ccccc3nc12	?	1µM*	8%	?	8.2µM*
Cc1cc(=O)c2c([nH]1)c(C)cc1[nH]c(C)c(C)c12	?	8%	2%	i	9.2µM*
COc1ccccc1-c1nnc(SCC(=O)Nc2cccnc2Cl)n1C	i	10%	2%	i	-11%
CCOC1=C2CN(S(=O)(=O)c3ccc(C)cc3)C(c3ccc(C)cc3)CC2N(S(=O)(=O)c2ccc(C)cc2)C(c2ccccc2)C1 (stereo not drawn)	3.3µM*	/	/	?	/
